Inconclusive results are not listed. The source made the active and inactive calls. Calls follow the shape of the dose curve; as a rule, active = well fitted cell-killing curve with a large enough effect; inconclusive = small, poorly fitted or top-dose-only effect, or effect the other way; inactive = flat fitted curve, though single readings scatter.
Assays:
Test in all cases: Primary qHTS to identify gynecologic anti-cancer compounds using libraries of approved drugs and bioactive compounds (AID 1345084); also: nearly all actives have a fitted effect of over 55% in size
Conditions in all cases: Gynecologic cancer cell panel viability, ATPlite luminescence, 48 h; series mostly up to 57.5 µM
SKOV3 = system: SKOV3
Outline: (§1)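 Cytotoxicity screen measuring ATP content by luciferase luminescence. Each compound is applied at five concentrations for 48 h at 37 C with 5% CO2.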

Tov-21-G = system: Tov-21-G
Outline: as §1

Tov112D = system: Tov112D
Outline: as §1
% is scaled to controls: 0 for no effect and ±100 for the full control effect.

COC1CC(=O)CCC(C)OC(=O)CC1O (configuration not stated)
inactive: Potency (SKOV3) | Potency (Tov-21-G) | Potency (Tov112D)

CN1C(=O)c2ccccc2NC(=O)[C@]12O[C@@H]2c1cccc(O)c1
inactive: Potency (SKOV3) | Potency (Tov-21-G) | Potency (Tov112D)

CCOC(=O)Nc1nc2ccccc2[nH]1
inactive: Potency (SKOV3) | Potency (Tov-21-G) | Potency (Tov112D)

CC(C)CNC(=O)/C=C/CCCCc1ccc2c(c1)OCO2
inactive: Potency (SKOV3) | Potency (Tov-21-G) | Potency (Tov112D)

CC(=O)O[C@@H]1C[C@@]23C[C@@]24CC[C@H](OC2OC[C@@H](O)[C@H](O)[C@H]2O)C(C)(C)[C@@H]4CC[C@H]3[C@]2(C)CC3OC4(C[C@@H](C)C3[C@@]12C)OCC1(C)OC14 (some centres not stated)
inactive: Potency (SKOV3) | Potency (Tov-21-G) | Potency (Tov112D)

O=C(/C=C/c1ccc(O)cc1)OC[C@]12O[C@H]1[C@@H](O)[C@@H]1C=CO[C@@H](O[C@@H]3O[C@H](CO)[C@@H](O)[C@H](O)[C@H]3O)[C@@H]12
inactive: Potency (SKOV3) | Potency (Tov-21-G) | Potency (Tov112D)

CCC(CC)n1ccc2c(C(=O)NCc3c(C)cc(C)[nH]c3=O)cc(C#N)cc21
inactive: Potency (SKOV3) | Potency (Tov-21-G) | Potency (Tov112D)

C/C(=C\CCC(C)(O)c1ccc(C)cc1)C(=O)O (configuration not stated)
inactive: Potency (SKOV3) | Potency (Tov-21-G) | Potency (Tov112D)

CO[C@@H]1COCC[C@@H]1N[C@@H]1CC[C@@](C(=O)N2CCc3ncc(C(F)(F)F)cc3C2)(C(C)C)C1
inactive: Potency (SKOV3) | Potency (Tov-21-G) | Potency (Tov112D)

C=C1C(=O)OC2CC(C)=C(C(C)CCCO[C@@H]3O[C@H](CO)[C@@H](O)[C@H](O)[C@H]3O)C(O)C12 (some centres not stated)
inactive: Potency (SKOV3) | Potency (Tov-21-G) | Potency (Tov112D)

CCc1cc2c(=O)c(-c3nc4ccccc4s3)coc2c(CN2CCCCC2)c1O
inactive: Potency (SKOV3) | Potency (Tov-21-G) | Potency (Tov112D)

COc1cc([C@@H]2Oc3c(OC)cc(CCCO)cc3[C@@H]2CO[C@@H]2O[C@H](CO)[C@@H](O)[C@H](O)[C@H]2O)ccc1O
inactive: Potency (SKOV3) | Potency (Tov-21-G) | Potency (Tov112D)

C=CC(C)(O)CO[C@@H]1O[C@H](CO)[C@@H](O)[C@H](O)[C@H]1O (some centres not stated)
inactive: Potency (SKOV3) | Potency (Tov-21-G) | Potency (Tov112D)

OCc1ccccc1O[C@@H]1O[C@H](CO)[C@@H](O)[C@H](O)[C@H]1O
inactive: Potency (SKOV3) | Potency (Tov-21-G) | Potency (Tov112D)

O=C(NN1CCCCC1)c1nn(-c2ccc(Cl)cc2Cl)c(-c2ccc(C#Cc3ccc(C(F)(F)F)cc3)s2)c1CNS(=O)(=O)N1CCCC1
inactive: Potency (SKOV3) | Potency (Tov-21-G) | Potency (Tov112D)

C[C@@H]1O[C@@H](O[C@H]2[C@H](O[C@H]3CO[C@@H](O[C@H]4CC[C@@]5(C)C(CC[C@]6(C)C5CC[C@]57OC[C@@]8(CC[C@](C)(CO)CC85)[C@H](O)C[C@]76C)C4(C)C)[C@H](O[C@@H]4O[C@H](CO)[C@@H](O)[C@H](O)[C@H]4O)[C@H]3O)O[C@H](CO)[C@@H](O)[C@@H]2O)[C@H](O)[C@H](O)[C@H]1O (some centres not stated)
inactive: activity change, negative = cytotoxicity (SKOV3) 20.5% [at 11.6 µM] | activity change, negative = cytotoxicity (Tov-21-G) -1.65% [at 11.6 µM] | activity change, negative = cytotoxicity (Tov112D) -8.07% [at 11.6 µM]

COc1cc2c(cc1OC)CN(C(=O)[C@@H](NCc1ccncc1)C(C)(C)C)CC2
inactive: Potency (SKOV3) | Potency (Tov-21-G) | Potency (Tov112D)

CC(C)C1(O[C@@H]2O[C@H](CO)[C@@H](O)[C@H](O)[C@H]2O)CC=C(CO)CC1 (some centres not stated)
inactive: Potency (SKOV3) | Potency (Tov-21-G) | Potency (Tov112D)

CCNC(=O)[C@@H]1CCCN1C(=O)[C@H](CCCN=C(N)N)NC(=O)[C@H](CC(C)C)NC(=O)[C@@H](C)NC(=O)[C@H](Cc1ccc(O)cc1)NC(=O)[C@H](CO)NC(=O)[C@H](Cc1c[nH]c2ccccc12)NC(=O)[C@H](Cc1cnc[nH]1)NC(=O)[C@@H]1CCC(=O)N1
inactive: Potency (SKOV3) | Potency (Tov-21-G) | Potency (Tov112D)

CC(=O)O[C@H](C[C@@H](C)[C@H]1C(=O)[C@H](O)[C@@]2(C)[C@@H]3CCC4C(C)(C)[C@@H](O[C@@H]5OC[C@H](O)[C@H](O)[C@H]5O)CC[C@@]45C[C@@]35CC[C@]12C)[C@@H]1OC1(C)C (some centres not stated)
inactive: Potency (SKOV3) | Potency (Tov-21-G) | Potency (Tov112D)

O=C(c1ccccn1)c1cnn2c(-c3ccncc3)ccnc12
inactive: Potency (SKOV3) | Potency (Tov-21-G) | Potency (Tov112D)

CC(C#N)C(C)O[C@@H]1O[C@H](CO)[C@@H](O)[C@H](O)[C@H]1O (some centres not stated)
inactive: Potency (SKOV3) | Potency (Tov-21-G) | Potency (Tov112D)

C[C@@H]1C[C@H](O[C@@H]2O[C@H](CO[C@@H]3OC[C@](O)(CO)[C@H]3O)[C@@H](O)[C@H](O)[C@H]2O)CC(C)(C)[C@H]1/C=C/[C@@H](C)O
inactive: Potency (SKOV3) | Potency (Tov-21-G) | Potency (Tov112D)

C=C1C2(CCC(=O)OC2(C)C)CC(OC(=O)/C(C)=C/C)C2(C)C13OC14C(=O)OC(C)(C(=O)C12C(=O)OC4C)C3OC(C)=O (configuration not stated)
inactive: Potency (SKOV3) | Potency (Tov-21-G) | Potency (Tov112D)

C=C1C(O[C@@H]2O[C@H](CO)[C@@H](O)[C@H](O)[C@@H]2O)CC2C(C)(C)C(O)CCC2(C)C1CC/C(C)=C\CO (some centres not stated)
inactive: Potency (SKOV3) | Potency (Tov-21-G) | Potency (Tov112D)

CC1(C(=O)O)CCCC2(C)C1CCC13CC(CCC21)C1(CO)OC31 (configuration not stated)
inactive: Potency (SKOV3) | Potency (Tov-21-G) | Potency (Tov112D)

CC1(C)CC[C@]2(C(=O)O)CC[C@]3(C)C(=CCC4[C@@]5(C)CCC(O[C@@H]6OC[C@H](O)[C@H](O)[C@H]6O[C@@H]6O[C@H](CO)[C@@H](O)[C@H](O)[C@H]6O)[C@@](C)(CO)C5CC[C@]43C)[C@@H]2C1 (some centres not stated)
inactive: Potency (SKOV3) | Potency (Tov-21-G) | Potency (Tov112D)

CC1(C)CC2C(O)C3=C(CC(C)(O)C2C1)C(=O)OC3O (configuration not stated)
inactive: Potency (SKOV3) | Potency (Tov-21-G) | Potency (Tov112D)

CC1=CC(=O)C2C(C)(C)CC(O)CC2(C)C1CO (configuration not stated)
inactive: Potency (SKOV3) | Potency (Tov-21-G) | Potency (Tov112D)

CC1=C2CC3OC3(C)CCC3OC3(C)CC2OC1=O (configuration not stated)
inactive: Potency (SKOV3) | Potency (Tov-21-G) | Potency (Tov112D)

C[C@@H]1CC[C@]2(C(=O)O)CC[C@]3(C(=O)O)C(=CCC4[C@@]5(C)CC[C@H](O[C@@H]6O[C@@H](C)[C@H](O[C@@H]7O[C@H](CO)[C@@H](O)[C@H](O)[C@H]7O)[C@@H](O)[C@H]6O)C(C)(C)C5CC[C@]43C)C2[C@H]1C (some centres not stated)
inactive: Potency (SKOV3) | Potency (Tov-21-G) | Potency (Tov112D)

NC(Cc1c[nH]c2ccccc12)C(=O)NC(CCC(=O)O)C(=O)O (configuration not stated)
inactive: Potency (SKOV3) | Potency (Tov-21-G) | Potency (Tov112D)

C[C@]1(OC(=O)/C=C/c2ccccc2)C[C@H](O)[C@]2(O)C=CO[C@@H](O[C@@H]3O[C@H](CO)[C@@H](O)[C@H](O)[C@H]3O)C12 (some centres not stated)
inactive: Potency (SKOV3) | Potency (Tov-21-G) | Potency (Tov112D)

COC(=O)c1ccc(O[C@@H]2O[C@H](CO)[C@@H](O)[C@H](O)[C@H]2O)c(OC)c1
inactive: Potency (SKOV3) | Potency (Tov-21-G) | Potency (Tov112D)

C[C@H]1CC[C@@]2(OC1)O[C@H]1CC3C4CC=C5C[C@H](O)C[C@@H](O[C@@H]6O[C@@H](C)[C@H](O)[C@@H](O)[C@H]6O[C@@H]6O[C@@H](C)[C@H](O)[C@@H](O)[C@H]6O)[C@]5(C)C4CC[C@]3(C)[C@H]1[C@@H]2C (some centres not stated)
inactive: Potency (SKOV3) | Potency (Tov-21-G) | Potency (Tov112D)

C=C1C2=CC(O)C(C)C1(C)CC/C(C)=C/CCC1(C)OC1C2=O (configuration not stated)
inactive: Potency (SKOV3) | Potency (Tov-21-G) | Potency (Tov112D)

N#Cc1ccnc(N2C(=O)CC[C@H]2C(=O)N(c2cncc(F)c2)[C@H](C(=O)NC2CC(F)(F)C2)c2ccccc2Cl)c1
inactive: Potency (SKOV3) | Potency (Tov-21-G) | Potency (Tov112D)

O=C(O[C@H]1[C@@H]2C[C@@H]3OC[C@@](O)([C@H]2[C@H](O[C@@H]2O[C@H](CO)[C@@H](O)[C@H](O)[C@H]2O)O3)[C@@H]1O)c1ccccc1
inactive: Potency (SKOV3) | Potency (Tov-21-G) | Potency (Tov112D)

CC1CCC2C(C(=O)O)=CC3CC(C)(C)CC132 (configuration not stated)
inactive: Potency (SKOV3) | Potency (Tov-21-G) | Potency (Tov112D)

CC1(C)CCCC2(C)C1C(O)C=C(CO)C2(O)C(=O)O (configuration not stated)
inactive: Potency (SKOV3) | Potency (Tov-21-G) | Potency (Tov112D)

CC1=CC(=O)CC(C)(C)C1CCC(C)OC1OC(COC(=O)c2cc(O)c(O)c(O)c2)C(O)C(O)C1O (configuration not stated)
inactive: Potency (SKOV3) | Potency (Tov-21-G) | Potency (Tov112D)

CC1(C)C(O)CCC2(C)C1C(O)C=C1COC(=O)C12O (configuration not stated)
inactive: Potency (SKOV3) | Potency (Tov-21-G) | Potency (Tov112D)

O=C(NCc1ccc(OC(F)(F)F)cc1)C1c2ccccc2C(=O)N1C1CCOCC1 (configuration not stated)
inactive: Potency (SKOV3) | Potency (Tov-21-G) | Potency (Tov112D)

CCC/C=C/C(=O)O[C@H]1CC(C)(C)CC2[C@]13[C@H](O)O[C@@]21CCC2[C@@]4(C)CC[C@H](O[C@@H]5O[C@H](C(=O)O)[C@@H](O)[C@H](O[C@@H]6O[C@H](CO)[C@H](O)[C@H](O)[C@H]6O[C@@H]6O[C@@H](C)[C@H](O)[C@@H](O)[C@H]6O[C@@H]6OC[C@](O)(CO)[C@H]6O)[C@H]5O[C@@H]5O[C@H](CO)[C@H](O)[C@H](O)[C@H]5O)C(C)(C)C4CC[C@@]2(C)[C@]1(C)C[C@H]3OC(C)=O (some centres not stated)
inactive: activity change, negative = cytotoxicity (SKOV3) 13% [at 6.55 µM] | activity change, negative = cytotoxicity (Tov-21-G) 0.0885% [at 6.55 µM] | activity change, negative = cytotoxicity (Tov112D) 1.84% [at 6.55 µM]

CCC(CCO[C@@H]1O[C@H](CO[C@H]2OC[C@](O)(CO)[C@H]2O)[C@@H](O)[C@H](O)[C@H]1O)C(C)(C)O (some centres not stated)
inactive: Potency (SKOV3) | Potency (Tov-21-G) | Potency (Tov112D)

CN[C@@H]1[C@@H](O)[C@@H](O[C@@H]2[C@@H](O)[C@H](O[C@H]3O[C@H](CN)[C@@H](O)[C@H](O)[C@H]3O)[C@@H](N)C[C@H]2NC(=O)[C@@H](O)CN)OC[C@]1(C)O
inactive: Potency (SKOV3) | Potency (Tov-21-G) | Potency (Tov112D)

CC(=O)c1c(C)cc(O[C@@H]2O[C@H](CO)[C@@H](O)[C@H](O)[C@H]2O)cc1O
inactive: Potency (SKOV3) | Potency (Tov-21-G) | Potency (Tov112D)

C=C1C(OC(C)=O)C(=O)C2C(C)(C)C(OC(C)=O)CCC2(C)C1CC(OC(C)=O)/C(C)=C/COC(C)=O (configuration not stated)
inactive: Potency (SKOV3) | Potency (Tov-21-G) | Potency (Tov112D)

C=C(C)[C@@H](C)[C@H]1O[C@]23C[C@]4(CO2)C(CCC2[C@@]5(C)CC[C@H](O[C@@H]6OC[C@H](O)[C@H](O[C@@H]7O[C@H](CO)[C@@H](O)[C@H](O)[C@H]7O)[C@H]6O[C@@H]6O[C@@H](CO)[C@H](O)[C@H]6O)C(C)(C)C5CC[C@]24C)C3[C@@](C)(O)[C@@H]1OC(C)=O (some centres not stated)
inactive: activity change, negative = cytotoxicity (SKOV3) 6.78% [at 11.6 µM] | activity change, negative = cytotoxicity (Tov-21-G) 0.172% [at 11.6 µM] | activity change, negative = cytotoxicity (Tov112D) 3.31% [at 11.6 µM]

Reference: PubChem BioAssay (NCATS)
